Assay [1] has as its target ALK tyrosine kinase receptor (Homo sapiens) (UniProt Q9UM73). To be noted: at 10 µM.
The target in assay [2] is T1, Activin receptor type-1B (Homo sapiens) (UniProt P36896).
T1 sequence (whole entry): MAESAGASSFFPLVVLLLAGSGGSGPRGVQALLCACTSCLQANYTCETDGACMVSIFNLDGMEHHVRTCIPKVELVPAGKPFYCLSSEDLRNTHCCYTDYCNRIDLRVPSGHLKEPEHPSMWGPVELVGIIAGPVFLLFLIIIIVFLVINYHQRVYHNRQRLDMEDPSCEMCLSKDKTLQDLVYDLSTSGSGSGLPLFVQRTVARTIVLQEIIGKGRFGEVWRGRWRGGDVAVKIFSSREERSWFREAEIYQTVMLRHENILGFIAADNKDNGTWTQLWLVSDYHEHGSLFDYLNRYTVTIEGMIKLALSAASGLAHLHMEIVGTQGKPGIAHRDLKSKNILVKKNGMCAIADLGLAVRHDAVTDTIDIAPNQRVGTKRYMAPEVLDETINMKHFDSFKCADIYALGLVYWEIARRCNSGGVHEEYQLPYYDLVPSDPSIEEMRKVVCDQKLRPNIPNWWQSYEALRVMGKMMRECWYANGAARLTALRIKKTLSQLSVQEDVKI
To be noted: at 1 µM.

In assay [3] the target is T1, Activin receptor type-1B (Homo sapiens). To be noted: at 10 µM.
The target in assay [4] is T2, AMP-activated protein kinase (AMPK) alpha-1/beta-1/gamma-1 (Homo sapiens) (UniProt P54619+Q9Y478+Q13131). Particulars: at 1 µM.
In assay [5] the target is T2, AMP-activated protein kinase (AMPK) alpha-1/beta-1/gamma-1 (Homo sapiens). Particulars: at 10 µM.
Assay [6] deals with T3, AMP-activated protein kinase, AMPK (Homo sapiens) (UniProt P54646+O43741+P54619+Q9UGJ0+Q9Y478+Q13131+Q9UGI9). To be noted: at 1 µM.
Assay [7] deals with T3, AMP-activated protein kinase, AMPK (Homo sapiens). To be noted: at 10 µM.
Assay [8] has as its target T4, NUAK family SNF1-like kinase 1 (Homo sapiens) (UniProt O60285).
T4 sequence (whole entry): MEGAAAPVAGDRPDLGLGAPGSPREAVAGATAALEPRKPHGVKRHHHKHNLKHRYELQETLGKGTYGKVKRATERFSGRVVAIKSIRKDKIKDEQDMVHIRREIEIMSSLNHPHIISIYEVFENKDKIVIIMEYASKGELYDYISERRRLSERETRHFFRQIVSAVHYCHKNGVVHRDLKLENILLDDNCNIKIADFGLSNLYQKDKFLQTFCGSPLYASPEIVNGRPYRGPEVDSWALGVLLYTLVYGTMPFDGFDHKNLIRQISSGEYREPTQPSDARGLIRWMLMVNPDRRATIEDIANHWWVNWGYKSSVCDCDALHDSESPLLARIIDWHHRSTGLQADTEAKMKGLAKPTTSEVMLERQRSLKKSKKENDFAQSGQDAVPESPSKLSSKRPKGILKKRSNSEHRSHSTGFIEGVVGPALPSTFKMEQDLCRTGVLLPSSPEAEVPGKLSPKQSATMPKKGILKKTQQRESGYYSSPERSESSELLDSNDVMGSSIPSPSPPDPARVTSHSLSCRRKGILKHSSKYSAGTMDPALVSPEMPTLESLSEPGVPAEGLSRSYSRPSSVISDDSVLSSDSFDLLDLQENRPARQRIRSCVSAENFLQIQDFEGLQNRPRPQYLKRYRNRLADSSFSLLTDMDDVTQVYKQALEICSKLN
To be noted: at 1 µM.

The target of assay [9] is T4, NUAK family SNF1-like kinase 1 (Homo sapiens). Particulars: at 10 µM.
Assay [10] has as its target T5, Mitogen-activated protein kinase kinase kinase 5 (Homo sapiens) (UniProt Q99683).
T5 sequence (whole entry): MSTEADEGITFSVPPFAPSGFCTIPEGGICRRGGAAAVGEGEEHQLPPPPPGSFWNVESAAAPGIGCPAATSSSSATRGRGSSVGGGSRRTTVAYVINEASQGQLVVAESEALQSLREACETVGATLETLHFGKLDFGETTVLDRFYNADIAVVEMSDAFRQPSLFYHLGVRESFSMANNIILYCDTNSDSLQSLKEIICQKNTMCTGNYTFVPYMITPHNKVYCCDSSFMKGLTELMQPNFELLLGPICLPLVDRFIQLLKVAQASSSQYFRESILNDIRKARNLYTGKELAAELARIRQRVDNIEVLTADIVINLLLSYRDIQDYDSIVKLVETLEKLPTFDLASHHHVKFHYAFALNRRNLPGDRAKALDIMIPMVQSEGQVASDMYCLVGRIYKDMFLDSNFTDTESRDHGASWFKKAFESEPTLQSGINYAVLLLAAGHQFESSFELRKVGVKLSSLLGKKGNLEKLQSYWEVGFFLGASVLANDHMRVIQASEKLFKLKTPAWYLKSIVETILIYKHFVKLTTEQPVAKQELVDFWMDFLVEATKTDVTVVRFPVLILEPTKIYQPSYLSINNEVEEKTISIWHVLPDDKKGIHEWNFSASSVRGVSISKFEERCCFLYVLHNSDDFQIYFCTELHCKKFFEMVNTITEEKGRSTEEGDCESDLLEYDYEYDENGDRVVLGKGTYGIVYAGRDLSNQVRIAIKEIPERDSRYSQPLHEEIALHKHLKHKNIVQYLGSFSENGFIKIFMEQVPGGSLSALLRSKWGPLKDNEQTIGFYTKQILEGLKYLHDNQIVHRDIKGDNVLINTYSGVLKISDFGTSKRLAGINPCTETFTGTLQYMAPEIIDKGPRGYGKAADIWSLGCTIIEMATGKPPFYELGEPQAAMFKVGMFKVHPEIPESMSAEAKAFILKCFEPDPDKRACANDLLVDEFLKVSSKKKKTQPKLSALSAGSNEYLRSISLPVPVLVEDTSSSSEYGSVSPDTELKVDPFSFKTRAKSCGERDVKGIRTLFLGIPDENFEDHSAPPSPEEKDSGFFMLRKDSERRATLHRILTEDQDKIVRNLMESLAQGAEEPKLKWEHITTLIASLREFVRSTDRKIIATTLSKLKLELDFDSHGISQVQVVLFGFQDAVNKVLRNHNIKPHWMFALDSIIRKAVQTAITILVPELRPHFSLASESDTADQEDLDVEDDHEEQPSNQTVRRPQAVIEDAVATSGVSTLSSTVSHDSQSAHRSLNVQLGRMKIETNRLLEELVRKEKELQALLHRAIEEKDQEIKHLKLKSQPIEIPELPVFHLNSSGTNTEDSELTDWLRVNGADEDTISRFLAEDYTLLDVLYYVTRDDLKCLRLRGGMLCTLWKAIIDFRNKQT
Particulars: at 1 µM.

In assay [11] the target is Platelet-derived growth factor receptor alpha (Homo sapiens) (UniProt P16234). Particulars: at 1 µM.
Assay [12] has the same target. Particulars: at 10 µM.
In assay [13] the target is Platelet-derived growth factor receptor beta (Homo sapiens) (UniProt P09619). Particulars: at 1 µM.
The target is the same in assay [14]. Particulars: at 10 µM.
Assay [15] addresses T6, 3-phosphoinositide-dependent protein kinase 1 (Homo sapiens) (UniProt O15530).
T6 sequence (whole entry): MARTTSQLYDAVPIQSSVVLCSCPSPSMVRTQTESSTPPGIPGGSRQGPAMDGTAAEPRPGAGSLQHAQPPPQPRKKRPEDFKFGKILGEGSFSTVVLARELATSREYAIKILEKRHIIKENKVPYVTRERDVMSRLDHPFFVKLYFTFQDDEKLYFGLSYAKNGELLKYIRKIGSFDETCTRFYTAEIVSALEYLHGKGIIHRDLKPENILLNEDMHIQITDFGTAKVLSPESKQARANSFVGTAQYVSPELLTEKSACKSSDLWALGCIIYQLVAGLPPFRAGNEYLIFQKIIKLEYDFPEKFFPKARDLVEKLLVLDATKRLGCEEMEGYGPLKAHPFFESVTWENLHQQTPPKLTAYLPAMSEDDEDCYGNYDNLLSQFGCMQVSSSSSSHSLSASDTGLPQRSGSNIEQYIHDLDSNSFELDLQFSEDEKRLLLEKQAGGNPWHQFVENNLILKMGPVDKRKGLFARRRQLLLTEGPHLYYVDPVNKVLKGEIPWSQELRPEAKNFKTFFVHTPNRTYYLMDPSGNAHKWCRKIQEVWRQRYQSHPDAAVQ
To be noted: at 1 µM.

Assay [16] concerns the target T6, 3-phosphoinositide-dependent protein kinase 1 (Homo sapiens). Particulars: at 10 µM.
The target of assay [17] is cAMP-dependent protein kinase catalytic subunit alpha (Homo sapiens) (UniProt P17612). To be noted: at 1 µM.
Assay [18] shares this target. Particulars: at 10 µM.
In assay [19] the target is RAC-gamma serine/threonine-protein kinase (Homo sapiens) (UniProt Q9Y243). Particulars: at 1 µM.
Assay [20] has the same target. To be noted: at 10 µM.

Among the data in ChEMBL document CHEMBL2218924, “A broad activity screen in support of a chemogenomic map for kinase signalling research and drug discovery” (Biochem J, 2013) are residual activity values, retold here.

Platelet-derived growth factor receptor beta (Homo sapiens), sequence (P09619 whole entry): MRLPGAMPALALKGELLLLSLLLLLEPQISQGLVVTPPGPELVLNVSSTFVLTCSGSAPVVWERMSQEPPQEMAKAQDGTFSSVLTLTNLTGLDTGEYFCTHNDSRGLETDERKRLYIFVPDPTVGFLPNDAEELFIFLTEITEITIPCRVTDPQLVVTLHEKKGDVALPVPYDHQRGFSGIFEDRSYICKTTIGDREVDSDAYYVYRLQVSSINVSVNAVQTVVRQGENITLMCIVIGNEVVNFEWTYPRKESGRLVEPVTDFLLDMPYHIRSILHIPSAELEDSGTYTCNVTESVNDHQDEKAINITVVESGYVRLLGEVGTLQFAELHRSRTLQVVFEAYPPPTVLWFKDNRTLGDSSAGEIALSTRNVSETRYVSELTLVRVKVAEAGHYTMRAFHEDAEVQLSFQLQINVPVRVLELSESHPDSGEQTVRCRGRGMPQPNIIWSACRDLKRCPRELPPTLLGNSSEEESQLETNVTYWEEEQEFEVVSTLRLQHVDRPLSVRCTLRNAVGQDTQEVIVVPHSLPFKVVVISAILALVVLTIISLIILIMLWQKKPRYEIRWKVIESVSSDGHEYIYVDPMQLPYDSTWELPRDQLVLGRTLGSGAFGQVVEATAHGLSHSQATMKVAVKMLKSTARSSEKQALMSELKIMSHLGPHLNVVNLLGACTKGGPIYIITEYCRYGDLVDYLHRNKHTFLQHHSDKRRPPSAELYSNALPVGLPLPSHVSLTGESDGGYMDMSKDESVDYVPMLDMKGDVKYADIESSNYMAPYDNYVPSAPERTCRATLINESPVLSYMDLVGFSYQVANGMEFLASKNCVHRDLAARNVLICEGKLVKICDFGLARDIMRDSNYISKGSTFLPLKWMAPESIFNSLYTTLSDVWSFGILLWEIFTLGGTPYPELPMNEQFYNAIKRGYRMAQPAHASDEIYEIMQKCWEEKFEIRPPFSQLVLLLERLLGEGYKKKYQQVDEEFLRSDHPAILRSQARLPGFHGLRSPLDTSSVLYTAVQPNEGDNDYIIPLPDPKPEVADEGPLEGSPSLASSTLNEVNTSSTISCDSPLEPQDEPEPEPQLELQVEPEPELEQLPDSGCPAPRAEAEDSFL
T2 sequence (P54619 whole entry): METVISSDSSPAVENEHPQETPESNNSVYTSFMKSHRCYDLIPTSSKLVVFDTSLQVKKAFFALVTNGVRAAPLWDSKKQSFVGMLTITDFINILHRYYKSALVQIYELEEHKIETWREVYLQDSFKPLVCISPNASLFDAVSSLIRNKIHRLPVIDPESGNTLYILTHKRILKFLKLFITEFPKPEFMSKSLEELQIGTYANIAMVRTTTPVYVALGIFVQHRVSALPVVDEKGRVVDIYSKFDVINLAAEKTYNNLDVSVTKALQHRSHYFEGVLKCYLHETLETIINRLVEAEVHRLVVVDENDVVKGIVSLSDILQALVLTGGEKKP
T2 sequence (Q13131 whole entry partner): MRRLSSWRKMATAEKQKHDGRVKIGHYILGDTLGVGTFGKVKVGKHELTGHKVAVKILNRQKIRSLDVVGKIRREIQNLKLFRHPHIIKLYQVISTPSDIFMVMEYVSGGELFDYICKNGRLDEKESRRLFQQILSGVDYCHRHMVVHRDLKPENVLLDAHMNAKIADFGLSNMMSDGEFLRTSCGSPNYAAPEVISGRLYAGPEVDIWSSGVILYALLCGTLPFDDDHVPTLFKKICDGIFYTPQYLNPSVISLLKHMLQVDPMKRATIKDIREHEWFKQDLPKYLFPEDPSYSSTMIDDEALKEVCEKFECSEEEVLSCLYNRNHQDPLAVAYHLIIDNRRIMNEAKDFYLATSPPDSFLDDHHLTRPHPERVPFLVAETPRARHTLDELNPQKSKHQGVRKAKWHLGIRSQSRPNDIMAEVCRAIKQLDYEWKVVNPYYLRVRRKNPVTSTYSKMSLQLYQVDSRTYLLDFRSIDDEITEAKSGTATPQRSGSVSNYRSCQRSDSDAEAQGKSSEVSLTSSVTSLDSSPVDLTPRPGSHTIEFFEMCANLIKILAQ
T2 sequence (Q9Y478 2-270 partner limits assumed): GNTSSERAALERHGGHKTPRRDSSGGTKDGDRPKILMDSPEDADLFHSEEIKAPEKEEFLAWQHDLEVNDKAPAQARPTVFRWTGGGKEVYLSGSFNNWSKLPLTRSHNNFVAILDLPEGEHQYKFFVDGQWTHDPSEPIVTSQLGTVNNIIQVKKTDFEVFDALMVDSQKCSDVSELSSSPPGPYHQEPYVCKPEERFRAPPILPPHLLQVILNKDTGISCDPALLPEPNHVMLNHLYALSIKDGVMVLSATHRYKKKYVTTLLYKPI
ALK tyrosine kinase receptor (Homo sapiens), sequence (Q9UM73 19-1620 limits assumed): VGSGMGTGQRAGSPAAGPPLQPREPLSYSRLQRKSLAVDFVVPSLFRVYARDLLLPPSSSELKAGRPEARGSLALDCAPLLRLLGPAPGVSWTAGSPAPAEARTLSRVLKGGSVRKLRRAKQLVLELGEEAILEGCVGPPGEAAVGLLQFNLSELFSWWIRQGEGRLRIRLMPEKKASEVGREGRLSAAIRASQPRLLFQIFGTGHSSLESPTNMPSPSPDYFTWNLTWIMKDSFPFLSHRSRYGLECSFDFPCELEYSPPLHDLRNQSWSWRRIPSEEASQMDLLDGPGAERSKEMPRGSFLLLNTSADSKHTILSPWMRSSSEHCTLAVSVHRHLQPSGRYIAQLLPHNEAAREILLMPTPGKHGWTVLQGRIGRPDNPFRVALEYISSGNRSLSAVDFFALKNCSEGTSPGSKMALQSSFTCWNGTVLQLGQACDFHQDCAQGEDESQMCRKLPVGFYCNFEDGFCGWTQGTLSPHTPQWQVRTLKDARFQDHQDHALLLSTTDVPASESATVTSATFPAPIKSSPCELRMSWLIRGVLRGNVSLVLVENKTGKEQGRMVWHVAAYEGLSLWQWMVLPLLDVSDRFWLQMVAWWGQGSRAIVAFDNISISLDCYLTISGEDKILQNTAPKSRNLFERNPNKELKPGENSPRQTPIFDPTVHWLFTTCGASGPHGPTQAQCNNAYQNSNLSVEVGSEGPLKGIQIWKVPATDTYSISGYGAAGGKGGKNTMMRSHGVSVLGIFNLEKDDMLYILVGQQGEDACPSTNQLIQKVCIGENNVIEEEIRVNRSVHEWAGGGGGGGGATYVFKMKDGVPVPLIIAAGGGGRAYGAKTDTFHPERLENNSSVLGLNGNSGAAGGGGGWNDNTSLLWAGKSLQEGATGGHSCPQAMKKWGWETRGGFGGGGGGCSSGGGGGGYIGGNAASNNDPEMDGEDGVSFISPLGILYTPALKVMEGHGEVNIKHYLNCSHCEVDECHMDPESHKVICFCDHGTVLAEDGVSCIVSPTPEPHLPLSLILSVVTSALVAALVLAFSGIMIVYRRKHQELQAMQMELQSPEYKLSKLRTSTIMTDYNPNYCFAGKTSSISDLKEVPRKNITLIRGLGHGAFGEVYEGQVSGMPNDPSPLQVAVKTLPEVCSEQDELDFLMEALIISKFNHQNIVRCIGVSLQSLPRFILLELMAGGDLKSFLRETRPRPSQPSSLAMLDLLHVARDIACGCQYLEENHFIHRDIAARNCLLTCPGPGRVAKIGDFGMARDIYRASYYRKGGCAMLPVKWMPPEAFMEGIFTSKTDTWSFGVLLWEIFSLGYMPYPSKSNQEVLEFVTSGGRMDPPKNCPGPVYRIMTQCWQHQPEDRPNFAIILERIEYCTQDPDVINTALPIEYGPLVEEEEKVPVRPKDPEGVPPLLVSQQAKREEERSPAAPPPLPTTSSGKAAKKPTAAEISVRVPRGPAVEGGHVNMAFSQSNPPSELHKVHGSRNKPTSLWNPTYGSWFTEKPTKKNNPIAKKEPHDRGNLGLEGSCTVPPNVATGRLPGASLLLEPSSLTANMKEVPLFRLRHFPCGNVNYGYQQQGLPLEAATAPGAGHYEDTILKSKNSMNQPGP
RAC-gamma serine/threonine-protein kinase (Homo sapiens), sequence (Q9Y243 whole entry): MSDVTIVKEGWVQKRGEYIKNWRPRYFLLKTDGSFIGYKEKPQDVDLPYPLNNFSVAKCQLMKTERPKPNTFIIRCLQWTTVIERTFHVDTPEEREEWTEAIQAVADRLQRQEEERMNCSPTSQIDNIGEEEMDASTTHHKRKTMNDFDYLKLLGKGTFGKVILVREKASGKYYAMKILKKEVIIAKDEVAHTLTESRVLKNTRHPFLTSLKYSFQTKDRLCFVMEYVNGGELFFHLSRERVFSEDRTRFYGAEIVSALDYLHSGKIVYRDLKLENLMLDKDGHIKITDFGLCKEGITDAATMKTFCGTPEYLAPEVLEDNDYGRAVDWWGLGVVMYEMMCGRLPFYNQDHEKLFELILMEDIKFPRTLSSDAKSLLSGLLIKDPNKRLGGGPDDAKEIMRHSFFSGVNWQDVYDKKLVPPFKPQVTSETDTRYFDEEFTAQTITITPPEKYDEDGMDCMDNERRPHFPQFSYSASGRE

Consider `O=[N+]([O-])c1ccc(-c2nc(-c3ccc(F)cc3)c(-c3ccncc3)[nH]2)cc1`, for which the residual activity was 65% in assay [1]; 38% in [2]; 35% in assay [3]; 97% in [4]; 94% in [5]; 91% in assay [6]. Also, the residual activity in assay [7] came out at 91%; in assay [8], 103%; in [9], 89%; in [10] it was 96%; in assay [11] it was 114%; in assay [12], 114%. Moreover, the residual activity amounted to 103% in assay [13]; 111% in assay [14]; 117% in [15]; 100% in [16]; 97% in assay [17]; 82% in [18]. Also, the residual activity in assay [19] came to 98%; in assay [20], 75%.

In the case of `Cc1ccc(S(=O)(=O)/C=C/C#N)cc1`, the residual activity was 93% in assay [1]; 103% in assay [2]; 106% in assay [3]; 89% in assay [4]; 89% in assay [5]; 87% in [6]. In addition, the residual activity in assay [7] was found to be 86%; in assay [8], 109%; in [9], 94%; in assay [10], 111%; in assay [11] it was 100%; in assay [12] it was 109%. Besides, the residual activity in assay [13] was 104%; in [14] it was 107%; in assay [15] it was 105%; in [16] it was 108%; in assay [17], 102%; in [18] it was 102%. Further, the results for the residual activity in assay [19] and in [20] were 108% and 85%, respectively.

In the case of `O=C(Nc1cccc(Nc2nccc(Nc3cccc(C(F)(F)F)c3)n2)c1)C1CC1`, the residual activity in assay [1] stood at 48%; in assay [2] it was 106%; in [3], 69%; in [4] it was 96%; in assay [5] it was 81%; in assay [6], 88%. The residual activity in assay [7] amounted to 83%; in assay [8], 26%; in assay [9], 41%; in assay [10] it was 89%; in assay [11], 107%; in [12] it was 88%. In addition, the residual activity is 99% in assay [13]; 70% in [14]; 100% in [15]; 93% in assay [16]; 75% in assay [17]; 106% in [18]. The residual activity in [19] is 89%; in assay [20], 67%.

On to `CCC(=O)Nc1ccc2ncnc(Nc3cccc(Br)c3)c2c1`, for which the residual activity in assay [1] is 88%; in [2] it was 125%; in assay [3], 105%; in assay [4] it was 103%; in assay [5], 94%; in assay [6], 105%. For the same molecule, the residual activity in assay [7] is 87%; in assay [8], 99%; in assay [9], 92%; in assay [10] it was 108%; in assay [11], 117%; in assay [12], 91%. The residual activity in [13] stood at 96%; in assay [14], 92%; in [15], 111%; in assay [16], 107%; in assay [17], 88%; in assay [18] it was 102%. The residual activity in [19] is 102%; in assay [20] it was 99%.
